Experimental data taken from ChEMBL document CHEMBL4513216, “Probing the Open Global Health Chemical Diversity Library for Multistage-Active Starting Points for Next-Generation Antimalarials” (ACS Infect Dis, 2020).
About 2,700 (4%) of roughly 68,000 compounds showed an effect of 50% or more. For the sample, strong results were picked, then their nearest neighbours and some compounds at random.

The compounds below were run on Plasmodium berghei (assay: Screen against P. berghei liver stage (PbLuc), transformed with Luciferase, at 2uM). Settings: tested at 2 uM.
Type: functional, HepG2

Row | SMILES | INHIBITION
1 | Cc1ccc(CN2CC[C@H]3[C@H]2CC(=O)N3c2ccsc2)o1 | 43.05%
2 | CN(CCCOc1ccccc1)S(=O)(=O)c1cnn(C)c1 | -2.63%
3 | CCS(=O)(=O)N1C[C@@H](Oc2ccccn2)[C@H]2OCCC[C@H]21 | 13.38%
4 | c1cnn(C2CN(Cc3nc(-c4ccsc4)no3)C2)c1 | -5.2%
5 | CCCc1nc(NCc2c(C)nn(CCC)c2C)c2cnn(C)c2n1 | 32.53%
6 | Cc1occc1C(=O)N1CCC2(CCC(C(=O)NCC3CC3)O2)CC1 (stereo unspecified) | 51.19%
7 | CC1=NOC(C(=O)N2CCC(O)(c3ccc4nc(C)ccc4c3)CC2)C1 (stereo unspecified) | -70.57%
8 | CC(C)CN1CCC2(CC1)CN(C(=O)C(C)C)C2 | 16.12%
9 | Cc1cccc(S(=O)(=O)N2CSCC2C(=O)NCC2CC2)c1 (stereo unspecified) | 3.89%
10 | CCc1nc(C2CCCN(C(=O)C3=NN(CC)C(=O)CC3)C2)no1 (stereo unspecified) | 53.19%
11 | CN(C)S(=O)(=O)N1CC[C@]2(O)CCN(c3cc(C#N)ccn3)C[C@@H]2C1 | 57.68%
12 | CCOCCN1CCN(Cc2nnc(C3CC3)o2)CC1C (stereo unspecified) | -19.75%
13 | Cc1nn(C)c(N2CCOCC2)c1CNC1CCC(O)CC1 (stereo unspecified) | -5.7%
14 | Cc1csc(CN2CCC(C(=O)O)(n3ccc(-c4ccco4)n3)CC2)n1 | -8.84%
15 | CS(=O)(=O)N1CCC2(CC1)CC(Oc1ccccn1)CO2 (stereo unspecified) | -0.23%
16 | CN(C)C1CCN(C(=O)NCc2ccccc2Cn2cncn2)CC1 | 9.05%
17 | Cc1ccc(CN2CCCC23Cc2ccccc2CNC3=O)cc1 (stereo unspecified) | -14.74%
18 | CCSc1cc(C(=O)NCc2ccc(C(=O)NC)cc2)ccn1 | 19.48%
19 | CNC(=O)N1CC[C@@H]2CN(Cc3cccnc3)S(=O)(=O)[C@@H]2CC1 | -23.02%
20 | COc1ccc(C(=O)C2CCCN(Cc3cccc(F)c3)C2)c(OC)c1 (stereo unspecified) | -14.94%
21 | CNC(=O)[C@@H](C1CCCCC1)N1CCC[C@H]1C(=O)N(C)CCN(C)C | 27.65%
22 | Cc1noc(C)c1CN(C)C(=O)Cn1c(=O)n(C)c2ccccc21 | -43.5%
23 | OCCc1ccccc1-n1ccnc1-c1cn(C2CCNCC2)nn1 | 5.78%
24 | O=C([C@H]1COC[C@H]2CN(C3CCOCC3)C[C@H]21)N1CCCCO1 | -3.25%
25 | OC1CCN(c2ccnc(NCCc3ccccc3Cl)n2)C1 (stereo unspecified) | 0.72%
26 | CC1=N[C@@]2(CC[C@@H]3CN(Cc4ccc(C)cc4)C[C@@H]32)C(=O)N1CC1CC1 | 41.38%

Row | SMILES | INHIBITION
27 | O=C(N1CCOCC1)N1CCc2ncc(CN3CCCCC3)n2CC1 | 56.25%
28 | O=C1NC2(CCN(Cc3ccc(F)cc3)CC2)CC1c1ccncc1 (stereo unspecified) | -26.22%
29 | Cc1ccc(CN2CCc3nnc(CN4CCCC4=O)n3CC2)o1 | 47.97%
30 | O=C(COC1CCCC1)Nc1ncn(CC(=O)N2CCCCCC2)n1 | 22.29%
31 | Cc1nc(-c2ccccc2)n(CC(=O)NCC(C)C)n1 | 26.4%
32 | COCCN1CCO[C@H]2CN(C(=O)c3cccs3)C[C@H]21 | 13.26%
33 | CSCCc1ccc(NC(=O)NC(C)Cn2cncn2)cc1 (stereo unspecified) | 60.34%
34 | Cc1nc2cc(O)nn2c(C)c1CCC(=O)N(C)Cc1cscn1 | -1.73%
35 | COc1ccc(F)cc1-n1cnc(CCNC(C)=O)c1 | 45.82%
36 | Cc1ccc(NC2CCN(C(=O)COCC3CC3)CC2)nn1 | 15.28%
37 | CC(NC(=O)c1cccc(CCC(C)(C)O)c1)c1nnc(N)s1 (stereo unspecified) | 18.84%
38 | COC(=O)C(C)(C)NC(=O)C1CC(=O)N(CC(F)(F)F)C1 (stereo unspecified) | 54.62%
39 | Cc1ccc(Cl)cc1N1CCC(CNC(=O)CC(F)(F)F)C1 (stereo unspecified) | 42.92%
40 | CCN1CC2(CC1=O)CN(C(C)=O)CCN(S(=O)(=O)CC)C2 (stereo unspecified) | -161.57%
41 | COc1ccc(CN2CCC3(CCCN(c4ncc(F)cn4)C3)C2)cc1 (stereo unspecified) | -50.35%
42 | Cc1n[nH]c(C)c1-c1nccnc1CC1CCCN(C)C1 (stereo unspecified) | 31.98%
43 | O=S1(=O)CCC(n2nc(COc3ccccc3)nc2-c2cnccn2)C1 (stereo unspecified) | -5.42%
44 | NC(=O)C1CCN(CC(=O)N(Cc2ccccc2)Cc2nccs2)CC1 | 26.93%
45 | CC(=O)N1N=C(c2ccco2)OC1C(=O)NCC(C)C (stereo unspecified) | 5.77%
46 | CN(C)C(=O)CN1CCCCC1c1nc(N)ncc1-c1ccccc1 (stereo unspecified) | -19.81%
47 | C[S+]([O-])c1nncn1CC(=O)c1ccc(Cl)c(Cl)c1 (stereo unspecified) | 20.66%
48 | CCc1ncc2c(n1)CN(c1nnc(C)c(C)c1C#N)CC2 | 23.43%
49 | COC(=O)C1CCN(C(=O)Cn2nc(C)nc2-c2ccccc2)CC1 | 50.32%
50 | Cc1ccc(N2CCCC(N(C)c3ncnc4c3CCC4)C2)nn1 (stereo unspecified) | -28.33%
51 | Cc1nc(N2CCN(C)CC2)ncc1C(=O)N1CC[C@](C)(O)[C@H](C)C1 | -5.13%
52 | CC(C)Nc1nc2c(s1)C(=O)CN(CC1CC1)C2 | -17.3%

Row | SMILES | INHIBITION
53 | COc1cccc(CN2CCC3(COCc4cnc(N(C)C)nc43)C2)c1 (stereo unspecified) | 23.93%
54 | CC(=O)N1CCCC(c2ccc3sc(N)nc3n2)C1 (stereo unspecified) | 17.01%
55 | CC(=O)N(C)c1nc(Cn2nnnc2C2CCCC2)cs1 | -26.07%
56 | O=C(c1ccncc1)N1CCc2onc(CN3CCCC3)c2C1 | 37.35%
57 | COc1ccc(N2CCC(N(C)C(=O)Nc3ccncc3)CC2)cc1 | -18.09%
58 | Cn1[nH]c(C2CC2)c(-c2ccc3c(c2)OCO3)c1=N | 58.6%
59 | CC(C)Cc1cc(NC(=O)c2ccccn2)n(C)n1 | 7.13%
60 | CCc1nc(CN(C)C2CCN(CCNS(=O)(=O)CC)C2)no1 (stereo unspecified) | 20.71%
61 | O=C(c1ccc(=O)[nH]c1)N1CCC(Oc2cccc(C(F)(F)F)c2)CC1 | 57.75%
62 | Cn1cnc2c(N3CCCC3)nc(C3CCN(CC4CC4)CC3)cc21 | 25.94%
63 | Cc1ccc(S(=O)(=O)NC(=O)CCC(F)(F)F)cc1N(C)C | 3.39%
64 | COc1cccc(S(=O)(=O)NC(=O)COC2CCCC2)c1 | 65.77%
65 | CCc1csc(NC(=O)NCc2ccccn2)n1 | 29.32%
66 | CC(C)c1nnc2n1CCN(C(=O)CN1Cc3ccccc3C1=O)C2 | 53.03%
67 | Cc1ccc(-n2cc(C(=O)N3CCCC(n4cccn4)C3)nn2)cc1 (stereo unspecified) | 18.59%
68 | Cc1c(CN2CC[C@@H](N3CCC(O)CC3)[C@H](O)C2)[nH]c2ccc(Cl)cc12 | -31.36%
69 | COc1cccc(CN2CCCC2c2ccc[nH]2)c1 (stereo unspecified) | 68.02%
70 | CCn1c(C2CCN(C(=O)c3cc(Cl)no3)CC2)nn(C)c1=O | 13.76%
71 | CCc1cnc(N)nc1NC(C)c1ccc(C)c(C)c1 (stereo unspecified) | 35.84%
72 | COCCS(=O)(=O)NCC(C)c1cccc(C)c1 (stereo unspecified) | 72.49%
73 | CC(C)N(C)Cc1cc(=O)n2c(n1)CN(C(=O)c1ccnnc1)CCC2 | 25.92%
74 | CC(C)(C)c1cnc(CN2C(=O)CC3(CCSC3)C2=O)o1 (stereo unspecified) | 53.99%
75 | CCc1nccn1C1CCCN(C(=O)c2cnn3ccc(C)nc23)C1 (stereo unspecified) | -14.3%
76 | CCc1nc(CN2CCCN(C(=O)COCC3CC3)CC2)cs1 | 3.9%
77 | COC(=O)N1CCCC(C(=O)NCc2cc3cccc(OC)c3o2)C1 (stereo unspecified) | 33.01%
78 | N#Cc1ccc(N2CCC3(CC2)CC(Oc2cccnc2)CO3)cc1 (stereo unspecified) | 38.49%

Row | SMILES | INHIBITION
79 | Cc1cccc(C(=O)NCCCN2CCc3ccccc3C2)c1C | 28.88%
80 | Cc1csc(CNc2cnn(CC(C)C)c2)n1 | 3.58%
81 | CNC(=O)C(C)(C)NC(=O)c1cc(COc2ccccc2OC)[nH]n1 | -25.61%
82 | COC(=O)C(C)(C)NC(=O)C1CC(=O)N(C2CC2)C1 (stereo unspecified) | 5.15%
83 | Cc1cccc(C)c1OC1CN(C(=O)C2CCN(C(=O)N(C)C)CC2)C1 | 24.23%
84 | CC(=O)N1C[C@@H](F)[C@@H](OCc2nc3ccc(C#N)cc3[nH]2)C1 | 36.99%
85 | Cc1ncc(CN(C)C(=O)Nc2cccc(N3CCNC3=O)c2)s1 | -82.26%
86 | O=C(c1[nH]nc2c1CCCC2)N1CCC(OCCN2CCCCC2)C1 (stereo unspecified) | 8.14%
87 | COc1ccc(CN2CCc3sccc3C2C)cc1CN1CCOCC1 (stereo unspecified) | 56.39%
88 | CC(=O)N[C@@H]1CN(Cc2oc3ccccc3c2C)C[C@H]1c1ccc(C)o1 | 3.92%
89 | CS(=O)(=O)N1CC[C@]2(O)CCN(c3cc(C#N)ccn3)C[C@@H]2C1 | 19.44%
90 | CCOCc1cncc2c1CCN(S(=O)(=O)c1ccc(C)cc1)C2 | 70.13%
91 | Cc1ccc2nc(C3CCCN3Cc3csc(C)n3)[nH]c2c1 (stereo unspecified) | 29.53%
92 | Cn1cc(N2C(=O)CC[C@@H]3[C@H]2CCN3CC2CCOCC2)cn1 | 50.17%
93 | O=C(c1cnccn1)N1CC[C@H]2[C@H]1CCN2S(=O)(=O)C1CC1 | -17.44%
94 | Cc1ccc2cc(C3(O)CCN(C)CC3)ccc2n1 | 8.88%
95 | CNS(=O)(=O)CC(=O)N1CCC(c2cc3ccccc3[nH]2)CC1 | -46.85%
96 | COCCC(=O)NCCn1nc(C2CCNC2)c2cccnc21 (stereo unspecified) | 49.9%
97 | CC1CN(c2ncnc3c2cnn3C)CCN1c1nccs1 (stereo unspecified) | 57.16%
98 | CCN(C(=O)CN(CC(N)=O)C(C)C)C1=CCCC1 | 25.21%
99 | CCN(C)C[C@@H]1CN(S(=O)(=O)c2ccc(C#N)cc2)C[C@@H]1CO | 14.82%
100 | CO[C@@H]1CCN(C(=O)c2ccsc2)[C@@H]2CN(CC3CC3)C[C@@H]21 | 54.01%
101 | CCO[C@@H]1CO[C@@]2(CCCN(C(=O)c3ccc(OC)c(F)c3)C2)C1 | -8.46%
